An excerpt weighted towards active compounds, which were near 3% of everything screened.
Tau fluor counter: counter-screen for tau fibril formation inhibitors | tau K18 P301L Alexa594 fluorescence, heparin fibrillization | Potency, µM (titrated, usually from 57.7 µM) | 0.93% of 280,000 active; further: nearly all actives have a fitted effect of over 55% in size
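Human K18 P301L tau (15 uM unlabeled plus 0.24 uM Alexa 594-labeled, final) in 100 mM sodium acetate pH 7 was mixed with compound and 20 uM heparin and incubated 6 hr at 37 C.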
TRb-SRC2 inh: disrupts binding of human TR beta to SRC2; P10828; TRbeta-SRC2 peptide binding, fluorescence polarization; receptor liganded with 1 µM T3; Potency, µM (highest dose often 106 µM), usual class: inhibitors; 0.065% of 280,000 active; AID 1469; further: nearly all actives have a fitted effect of over 50% in size
Target sequence (P10828 whole entry, looked up): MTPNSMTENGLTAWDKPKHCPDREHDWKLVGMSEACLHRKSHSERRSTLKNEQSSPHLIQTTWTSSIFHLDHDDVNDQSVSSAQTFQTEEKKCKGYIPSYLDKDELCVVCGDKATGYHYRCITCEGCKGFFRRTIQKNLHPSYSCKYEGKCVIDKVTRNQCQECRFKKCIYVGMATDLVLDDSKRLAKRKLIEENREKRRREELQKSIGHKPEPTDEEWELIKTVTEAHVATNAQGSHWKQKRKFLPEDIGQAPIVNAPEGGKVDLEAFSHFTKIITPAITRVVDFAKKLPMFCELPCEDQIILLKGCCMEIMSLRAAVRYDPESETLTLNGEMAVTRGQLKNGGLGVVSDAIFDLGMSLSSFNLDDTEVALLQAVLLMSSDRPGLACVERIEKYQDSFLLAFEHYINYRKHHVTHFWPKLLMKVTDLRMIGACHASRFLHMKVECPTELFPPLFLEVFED
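Human TRb ligand-binding domain (0.6 uM) is mixed with 20 nM Texas Red SRC2 peptide and 1 uM T3; after compound addition and 5 hr at ambient temperature, polarization is measured and normalized to unbound and bound controls.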
Tau fibril ThT: blocks human tau fibril formation measured by thioflavin T; recombinant tau K18 P301L, heparin-induced fibrillization, ThT fluorescence; Potency, µM (highest dose often 57.4 µM), most hits filed as inhibitors; AID 1460; 2.1% of 270,000 active; further: nearly all actives have a fitted effect of over 55% in size
Target sequence (P10636 561-689 P618L limits assumed): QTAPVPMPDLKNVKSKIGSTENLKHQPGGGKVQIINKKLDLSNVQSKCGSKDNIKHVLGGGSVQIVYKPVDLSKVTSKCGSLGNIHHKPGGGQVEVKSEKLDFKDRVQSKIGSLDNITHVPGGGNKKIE
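ThT emission at 510 nm, taken 1 hr after adding 30 uM dye, quantifies aggregates formed when 20 uM heparin acts on human tau K18 P301L for 6 hr at 37 C.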
Tau fibril FP: tau fibrillization inhibition (FP). K18 P301L tau heparin fibrillization, Alexa594 FP, 6 h. Potency, µM (doses to about 57.7 µM), actives largely listed as inhibitors. 0.39% of 280,000 active; further: nearly all actives have a fitted effect of over 55% in size
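Heparin (20 uM) drove fibril formation of recombinant tau K18 P301L, 15 uM unlabeled with 0.24 uM Alexa 594 label, for 6 hr at 37 C in 100 mM sodium acetate pH 7. Fluorescence polarization (555/632 nm) read 1 hr after 30 uM ThT.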
TR SRC2 fluor cs: counter-screen for TRb-SRC2 inhibitors: fluorescence interference | TRb/SRC2 Texas Red total fluorescence interference | Potency, µM (titrated, usually from 106 µM) | 0.29% of 280,000 active | AID 1479; active means well fitted curve in either direction with a large enough effect; inconclusive means small, poorly fitted or top-dose-only effect
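Human TRβ ligand-binding domain (0.6 uM) and Texas Red SRC2 peptide (20 nM) in Tris buffer with 1 uM T3 and 5% DMSO were incubated with pinned compound for 5 hr at ambient temperature. Total fluorescence was computed as S + 2P (555/632 nm).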
Numbers stand for hits; . = inactive; ? = inconclusive; / = not tested or not shown; [ ] = another dose, or the depositor's remark. Unless noted, the call rests on the fitted dose curve; in most records, active means well fitted curve in the direction sought with a large enough effect; inconclusive means small, poorly fitted or top-dose-only effect, or another doubt; inactive means no such curve, though single readings can be large; an effect the other way counts as inactive or inconclusive.

SMILES	Tau fluor counter	TRb-SRC2 inh	Tau fibril ThT	Tau fibril FP	TR SRC2 fluor cs
COc1ccc(O)c(/C=c2/sc3nc4cc(C)c(C)cc4n3c2=O)c1	?	.	22µM	?	.
COc1ccc(S(=O)(=O)c2c(SC)nn(CC(=O)Nc3ccc(C)c(Cl)c3)c2N)cc1	?	.	.	25.1µM	.
CC(=O)c1ccc(NC(=O)CSc2nc(N)c3cc4c(nc3n2)CCCC4)cc1	.	.	.	.	89µM[quencher]
COc1cc(/C=C2\SC(=O)N(Cc3ccc(Cl)cc3)C2=O)cc([N+](=O)[O-])c1O	.	.	13µM	.	.
CCN=c1scc(C)n1/N=C/c1ccsc1	.	.	?	.	.
CCOC(=O)C1(C)/C(=N/Nc2ccc(S(N)(=O)=O)cc2)C(=O)C(=O)N1c1ccccc1 (stereo unspecified)	.	.	11µM	.	.
Fc1ccc(/C=N/Nc2nnnn2-c2ccccc2)cc1	.	.	.	.	.
CCOc1ccc(S(=O)(=O)NCC(c2ccco2)S(=O)(=O)c2cccs2)cc1 (stereo unspecified)	.	.	.	.	.
Cc1ccc(S(=O)(=O)c2nc(Nc3nccs3)sc2Cl)cc1	16µM[quencher]	.	?	.	.
CCOc1ccc(-c2cc(-c3nc(-c4ccc(OC)c(OC)c4)no3)[nH]n2)cc1	.	.	?	.	.
O=C(O)c1cccc(CN2C(=O)S/C(=C/c3cccc([N+](=O)[O-])c3)C2=O)c1	.[0.0958 µM]	.	/	.[0.0958 µM]	.
S=C(Nc1ccc2cn[nH]c2c1)Nc1ccccc1Cl	?	.	14µM	.	.
Fc1ccc(/C=N/NC2=Nc3cccc4cccc2c34)cc1	?	.	2.2µM	.	.
O=C(O)c1ccc2c(c1)C(=O)OC2=O	/	.	/	/	.
CC(NC(=O)c1c(O)nc2ccccn2c1=O)c1ccccc1 (stereo unspecified)	.	.	.	.	17.8µM[quencher]
CC1(C(=O)NC2CCCCC2)Cc2ccccc2C(=O)N1Cc1ccc(F)cc1 (stereo unspecified)	.	.	.	.	31.6µM[quencher]
Cc1ccccc1NS(=O)(=O)c1ccc2[nH]cc(C(=O)N3CCCCC3)c(=O)c2c1	.	.	.	.	.
C=C(C(C)=O)C(O)c1cccc(OC)c1 (stereo unspecified)	.	.	.	.	.
CCOc1ccc(Nc2nc3ccccc3n3nnnc23)cc1	?	.	.	.	.
O=C(Nc1cccc(Cl)c1)Nc1nnc(CSCCOc2ccc(Cl)cc2)s1	?	.	.	7.9µM	.
CN(C)c1ccc(-c2nc(Nc3ccncc3)c3ccccc3n2)cc1	7.1µM[quencher]	.	7.1µM	?	.
O=C1C(Cl)=C(N2CCCCC2)C(=O)C(Cl)=C1c1cnc(N2CCCCC2)s1	?	.	16µM	22µM	.
O=[N+]([O-])c1cccc(C(=Nc2ccccc2)NO)c1	.	.	.	.	.
N#CNC(=Nc1cccc(C(F)(F)F)c1)SCc1ccc(C(=O)O)cc1	.	.	?	.	.
CC(/C=N/NC(=O)Cc1cccn1C)=C\c1ccco1	.	.	28µM	?	.
SMILES	Tau fluor counter	TRb-SRC2 inh	Tau fibril ThT	Tau fibril FP	TR SRC2 fluor cs
Cc1cccc(OCCCC(=O)Nc2ccc(N(C)C)cc2)c1	.	.	13µM	.	.
O=C(Nc1ccc(-c2csc(Nc3ccc(Cl)cc3)n2)cc1)c1cc([N+](=O)[O-])cc(C(F)(F)F)c1	7.1µM[quencher]	.	?	?	.
COc1ccc(OC)c(Nc2nc(NCCC(C)C)nc(N)c2[N+](=O)[O-])c1	20µM[quencher]	.	25µM	.	.
COc1cccc(NS(=O)(=O)c2ccc3c(c2)C2C=CCC2C(c2ccc(C(=O)O)cc2)N3)c1 (stereo unspecified)	12.6µM[quencher]	.	14.1µM	?	.
CCC1=Nc2cc(C(=O)NCC3CCCO3)ccc2Sc2ccc(Br)cc21 (stereo unspecified)	?	.	?	3.98µM	.
Cc1cccc(C2=NN(c3ccccc3)[C@H](CO)[C@H]2C)c1	?	.	?	?	.
COc1ccc(/C=N/NC(=O)c2ccc(O)cc2)cc1CN1CCCc2ccccc21	14.1µM[quencher]	.	?	?	.
CC(C)(C)N1C(=O)[C@H]2[C@H]3[C@H](O)[C@H](O)C/C(=N/NC(=O)OCc4ccccc4)[C@@H]3CC[C@@H]2C1=O	.[11.6 µM]	.[11.2 µM]	.[11.5 µM]	.[11.6 µM]	.[11.2 µM]
CC(=O)c1ccc(-c2ccc(/C=C(/Sc3n[nH]c(C)n3)C(=O)O)o2)cc1	?	.	1µM	.	.
CCN1C(=O)[C@H]2[C@H]3[C@H](O)[C@H](O)C/C(=N/O[C@@H]4O[C@@H](COC(C)=O)[C@@H](OC(C)=O)[C@@H](OC(C)=O)[C@H]4OC(C)=O)[C@H]3CC[C@@H]2C1=O	.[11.6 µM]	.[11.2 µM]	.[11.5 µM]	.[11.6 µM]	.[11.2 µM]
CC[C@H]1NC(=O)c2cc(S(N)(=O)=O)c(Cl)cc2N1	/	.	/	/	.
CCOc1ccc(NC2C=CS(=O)(=O)C2)cc1 (stereo unspecified)	.	.	35.5µM	.	.
COc1ccc(-c2[nH]c3ccccc3c2SCCNC(=O)c2ccccc2)cc1	.	.	.	.	.
Nc1nc2c(c(=O)[nH]1)C(c1ccccc1)C1=C(N2)c2ccccc2C1=O (stereo unspecified)	?	.	6.31µM	.	.
CC(C)(C)c1ccc(NC(=O)CSc2nnc(-c3n[nH]c4ccccc34)o2)cc1	?	.	.	31.6µM	?
C/C(=C\C(=S)Nc1ccccc1)Nc1cccc2ccccc12	.	.	?	.	.
COc1ccc2ccccc2c1-c1c(OC)ccc2ccccc12	.	.	?	?	.
CN(C)CCCNc1cc(C(C)(C)C)nc2c(-c3ccccc3)cnn12	22µM[quencher]	.	?	?	.
CC1=[N+](C)c2ccc3ccccc3c2C1(C)C	?	32µM	14µM	.	4.5µM[fluorescent]
CN(C)c1ccc(NC(=O)c2cccc(C(=O)Nc3ccc(N(C)C)cc3)n2)cc1	?	.	15.8µM	.	.
COc1c(O)ccc(/C=C(\C#N)c2nc3ccccc3[nH]2)c1[N+](=O)[O-]	?	.	7.08µM	.	.
CN(C)c1ccc(Nc2nc3ccccc3n3nnnc23)cc1	11µM[quencher]	.	7.9µM	.	.
COc1cc(/C=C2\NC(=S)N(C)C2=O)ccc1O	.	.	?	.	.
CC(C)CCOc1ccc(Oc2nc(N(C)C)nc(N(C)C)n2)nn1	.	.	.	.	.
Cc1cc2nc(CS)[nH]c2cc1C	.	.	32µM	.	.
CCOc1ccc(CC(=O)NNC(=S)Nc2ccc(OC)c(OC)c2)cc1	.	.	.	.	.
CN(CCO)c1nc(N)c2c(N)nc3c(c2c1C#N)CC(=O)N3C1CCCC1	?	?	28µM	?	.
CCN(CC)c1ccc(N)cc1S(=O)(=O)Nc1ccc(OC)cc1	.	.	.	.	.
COC1(C#CC2C=CC(OC(C)=O)C(COC(C)=O)O2)CCCCC1 (stereo unspecified)	.[11.6 µM]	.[11.2 µM]	.[11.5 µM]	.[11.6 µM]	?
O=[N+]([O-])c1ccccc1-c1ccc(C(=S)N2CCN(c3ccccc3)CC2)o1	?	.	11.2µM	.	.
